Results as given in PubChem BioAssay.
The source made the active and inactive calls.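 The calls were made as follows, unless noted: active = inhibition above 20% together with a positive visual image hit; inconclusive = visual image hit but inhibition not above 20%; inactive = no visual image hit.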

Experiments:
[1] = inhibitors of TNFa-induced NFkB p65 translocation, primary screen, imaging, HUVEC, MLSMR starter and 10KST1 sets (AID 438); settings: HUVEC TNFa-induced p65 nuclear translocation; cell count: measured here: nuclei count (cytotoxicity indicator), at 2.08 µM unless noted; inhibition: at 2 µM, stronger effect = higher value unless noted;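 also: compound added about 3h40 before a 20 min TNFalpha stimulation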;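 as to inhibition: signal is the nuclear over cytoplasmic p65 intensity ratio per well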
[2] = reduction of polyQ htt aggregates in cells – imaging, exon1htt(103Q)mCFP cells, high-content imaging, primary screen (AID 483;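 active = visual image review flags a hit and inhibition of aggregation exceeds 20%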;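 also: compound exposure lasted 3 days before fixation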;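 as to nuclei count: percent of the per-plate median nuclei count of sample wells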); settings: exon1htt(103Q)mCFP cell line, aggregate imaging, at 2 µM; inhibition of aggregation: stronger effect = higher value; nuclei count: measured here: cell count, toxicity
[3] = endothelial E-selectin expression blockers – imaging, HUVEC, immunofluorescence, MLSMR starter and 10KST1 sets, primary screen (AID 487;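 active = visually confirmed hit in the image check and inhibition above 20%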;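 as to inhibition: signal is fraction of cell area covered by stained E-selectin grains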;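 as to nuclei count: 100% = median nuclei count of all wells on the same plate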); settings: HUVEC TNFalpha-induced E-selectin immunofluorescence imaging, at 2 µM; inhibition: stronger effect = higher value; nuclei count: measured here: cell number, toxicity
[4] = target: Voltage-gated potassium channel subunit beta-2 (Rattus norvegicus) (UniProt P62483); assay: inhibitors of rat Kvbeta2 reductase activity – biochemical, NADPH fluorescence, primary screen (AID 622;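 active = fluorescence slope higher than the sample average by over 3 SD, cut at about -0.22 in these data, passing the limit was not always enough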;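 also: slope of raw intensity against log time taken from 70 to 1610 s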); settings: recombinant KvBeta, 4-cyanobenzaldehyde reduction, at 10 µM, stronger effect = higher value
[5] = target: Voltage-gated potassium channel subunit beta-2 (Rattus norvegicus) (UniProt P62483); assay: enhancers of rat Kvbeta2 NADPH turnover – biochemical, NADPH fluorescence, primary screen (AID 623;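 active = NADPH fluorescence slope more negative than the mean of all samples by about 3 SD, 99.7% confidence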;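 also: fluorescence intensity change per second fitted from 20 to 320 s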); settings: Recombinant KvBeta, NADPH fluorescence decrease slope, 10 min; at 10 µM; stronger effect = lower value
[6] = target: Alpha-2C adrenergic receptor (Homo sapiens) (UniProt P18825); assay: compounds altering alpha2C-coupled GIRK flux – cell-based, HEK293 alpha2C/GIRK1/2, thallium flux, primary screen (AID 624;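 active = fluorescence slope after compound addition differing from the mean of all screened samples at 99.7% confidence, in either direction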;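 also: slope of fluorescence ratio to pre-addition baseline per second over 15 to 24 s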); settings: thallium flux BTC fluorescence, at 10 µM, actives lie on both sides
[7] = blockers of RIG-like receptor reporter activation – cell-based, Sendai virus stimulus, luciferase, 10K MLSCN set, TLR/RLR signaling modifier project, primary screen (AID 602276;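 active = inhibition at or above 50% at 10 µM; inactive = inhibition below 50%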;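 also: firefly luciferase from ISG56 promoter only with Renilla not read in this screen; 0% = Sendai virus plus DMSO and 100% = medium plus DMSO without virus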); settings: HEK293 RL24 IRF3 luciferase reporter, at 10 µM, stronger effect = higher value
[8] = TLR3 IRF3 reporter activation blockers – cell-based, poly I:C stimulus, luciferase, 10K MLSCN set, primary screen (AID 602277;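 active = inhibition of the reporter signal at or above 50%; inactive = inhibition below 50%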); settings: HEK293-TLR3 RL24 IRF3 luciferase reporter, at 10 µM, stronger effect = higher value

Chain of Voltage-gated potassium channel subunit beta-2 (Rattus norvegicus) (P62483 whole entry, looked up): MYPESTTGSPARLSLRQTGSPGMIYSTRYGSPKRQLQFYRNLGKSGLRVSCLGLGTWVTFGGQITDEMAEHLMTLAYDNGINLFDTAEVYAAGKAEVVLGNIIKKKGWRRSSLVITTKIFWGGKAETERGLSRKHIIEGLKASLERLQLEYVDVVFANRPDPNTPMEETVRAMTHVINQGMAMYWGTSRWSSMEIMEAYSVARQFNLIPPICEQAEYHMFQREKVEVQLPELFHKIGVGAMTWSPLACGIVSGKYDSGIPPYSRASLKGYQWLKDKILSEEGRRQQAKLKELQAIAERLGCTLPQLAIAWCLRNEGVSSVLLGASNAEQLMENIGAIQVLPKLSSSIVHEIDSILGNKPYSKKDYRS
Chain of Alpha-2C adrenergic receptor (Homo sapiens) (P18825 whole entry, looked up): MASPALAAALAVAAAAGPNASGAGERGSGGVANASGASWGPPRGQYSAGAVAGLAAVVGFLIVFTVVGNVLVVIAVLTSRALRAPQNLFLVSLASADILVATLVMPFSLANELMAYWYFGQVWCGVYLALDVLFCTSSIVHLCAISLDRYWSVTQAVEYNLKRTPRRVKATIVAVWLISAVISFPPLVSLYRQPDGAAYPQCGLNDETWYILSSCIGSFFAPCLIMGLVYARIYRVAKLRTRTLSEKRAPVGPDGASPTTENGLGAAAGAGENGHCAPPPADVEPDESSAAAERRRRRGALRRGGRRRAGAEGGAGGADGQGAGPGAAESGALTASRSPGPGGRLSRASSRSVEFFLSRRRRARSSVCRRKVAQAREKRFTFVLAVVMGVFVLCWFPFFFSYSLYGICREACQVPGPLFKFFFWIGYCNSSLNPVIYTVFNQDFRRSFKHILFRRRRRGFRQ

Row | Compound | cell count [1] | inhibition [1] | inhibition of aggregation [2] | nuclei count [2] | inhibition [3] | nuclei count [3] | fluorescence slope [4] | NADPH fluorescence slope [5] | slope [6] | inhibition [7] | inhibition [8]
1 | CCOc1cccc(N2C(=O)CC(=O)NC2=O)c1 | 351 | -3.3% (inactive) | -8.7% (inactive) | 109% | -63.8% (inactive) | 107% | -0.524 (inactive) | -1.6e-06 (inactive) | 0.00568 (inactive) | 2.1% (inactive) | 3.82% (inactive)
2 | CC(=NCCCN1CCOCC1)c1c(O)n(-c2ccccc2C)c(=O)[nH]c1=O | 377 | 3.3% (inactive) | -27.1% (inactive) | 107% | -21.8% (inactive) | 112% | -0.506 (inactive) | -3.5e-05 (inactive) | 0.00474 (inactive) | 7.9% (inactive) | 15% (inactive)
3 | COC(=NC1CCCC1)C(O)c1c[nH]c2ccccc12 (stereo unspecified) | 602 | 9.7% (inactive) | 14% (inactive) | 88.5% | -22.4% (inactive) | 79.7% | -0.536 (inactive) | -2.7e-05 (inactive) | 0.00519 (inactive) | 5.75% (inactive) | 32.2% (inactive)
4 | Cc1cccc(C2=NCC(=O)N(CC(=O)NCc3ccco3)c3sc4c(c32)CCCC4)c1 | 291 | 14.7% (inactive) | 13.6% (inactive) | 92.1% | -48.4% (inactive) | 87.3% | -0.56 (inactive) | -8.4e-05 (inactive) | 0.00582 (inactive) | 14.4% (inactive) | 49.8% (inactive)
5 | Cc1ccc(CC2C(=O)N(C)C(=O)N(C)C2=O)s1 | 451 | 2.6% (inactive) | 2% (inactive) | 109% | 40.2% (inactive) | 101% | -0.471 (inactive) | -4.3e-05 (inactive) | 0.00411 (inactive) | 1.08% (inactive) | 25% (inactive)
6 | COc1ccc(CN2CCN(c3ccccc3F)CC2)c(OC)c1 | 420 | 7.1% (inactive) | -8.1% (inactive) | 109% | -39% (inactive) | 125% | -0.38 (inactive) | 4.4e-05 (inactive) | 0.00736 (inactive) | 4.18% (inactive) | 24.2% (inactive)
7 | CCOP(=S)(OCC)c1ccc(N(C)C)cc1 | 670 | -1% (inactive) | 18.4% (inactive) | 68.7% | -113% (inactive) | 117% | -0.572 (inactive) | 3.8e-05 (inactive) | 0.00443 (inactive) | -17.4% (inactive) | -4.41% (inactive)
8 | COc1ccccc1-n1c(O)c(C=NCc2ccc3c(c2)OCO3)c(=O)[nH]c1=O | 758 | -13.8% (inactive) | -35.1% (inactive) | 121% | -117% (inactive) | 124% | -0.611 (inactive) | -5.6e-05 (inactive) | 0.00662 (inactive) | 2.15% (inactive) | 9.73% (inactive)
9 | O=c1c2ccccc2nc(CSc2ncnc3nc[nH]c23)n1-c1ccccc1 | 546 | 2.3% (inactive) | 2.9% (inactive) | 106% | -123% (inactive) | 103% | -0.492 (inactive) | -9.1e-05 (inactive) | 0.00489 (inactive) | -0.567% (inactive) | 13.7% (inactive)
10 | CCN1CCN(C(=O)COc2cc(=O)n(CC)c3ccccc23)CC1 | 357 | 0% (inactive) | -14.7% (inactive) | 99.2% | -7.3% (inactive) | 115% | -0.386 (inactive) | -4.3e-05 (inactive) | 0.00614 (inactive) | 3.27% (inactive) | 36.3% (inactive)
11 | CC(C)CC12CN3CCN(CC(C3)/C1=N/O)C2 | 291 | -16.4% (inactive) | -20% (inactive) | 126% | 4.9% (inactive) | 109% | -0.496 (inactive) | -1.4e-05 (inactive) | 0.00751 (inactive) | 19.2% (inactive) | 21.5% (inactive)
12 | Cc1ccc2nc(N3CCN(C)CC3)[nH]c2c1 | 369 | -15.9% (inactive) | 5.5% (inactive) | 87.6% | 5.8% (inactive) | 97.7% | -0.506 (inactive) | 4.2e-05 (inactive) | 0.00535 (inactive) | -66.5% (inactive) | -98.1% (inactive)
13 | COc1ccccc1/C=C1/C(=N/O)C2CCN1CC2 | 548 | -15% (inactive) | -6.2% (inactive) | 76.9% | 42.2% (inactive) | 105% | -0.467 (inactive) | -1.3e-05 (inactive) | 0.00314 (inactive) | 9.04% (inactive) | 36.5% (inactive)
14 | Cc1ccc(C(=O)C2CN3CCC2CC3)cc1 (stereo unspecified) | 882 | -7.3% (inactive) | -13.1% (inactive) | 103% | -84.2% (inactive) | 111% | -0.441 (inactive) | -2.3e-05 (inactive) | 0.00351 (inactive) | 11.9% (inactive) | 43.4% (inactive)
15 | COC(=O)CC1(Cc2ccccc2)C(=O)NC(=O)NC1=O | 641 | -6.3% (inactive) | 12.4% (inactive) | 78% | -73.6% (inactive) | 140% | -0.579 (inactive) | -2.7e-05 (inactive) | 0.00355 (inactive) | 17.2% (inactive) | 21.5% (inactive)
16 | CCCCOc1ccc(CN2CCN(CCO)CC2)cc1 | 644 | 2.9% (inactive) | -4.6% (inactive) | 115% | -3.3% (inactive) | 96.5% | -0.43 (inactive) | -0.00013 (inactive) | 0.00523 (inactive) | 5.26% (inactive) | 10.1% (inactive)
17 | c1ccc(C2CC3CC(c4ccco4)N2O3)cc1 (stereo unspecified) | 301 | -1.4% (inactive) | 0% (inactive) | 108% | -68.5% (inactive) | 118% | -0.514 (inactive) | -2.8e-05 (inactive) | 0.00573 (inactive) | 9.13% (inactive) | 16.9% (inactive)
18 | CC1CCC(C(=O)NC(C(=O)N2CCC3(CC2)OCCO3)C(C)C)CC1 (stereo unspecified) | 251 | 3.4% (inactive) | 0.1% (inactive) | 97.2% | 1.3% (inactive) | 88% | -0.399 (inactive) | -0.00014 (inactive) | 0.00626 (inactive) | 5.72% (inactive) | 20.1% (inactive)
19 | O=C1OCCC1NC1=NCCC1 (stereo unspecified) | 571 | -9.6% (inactive) | -1.8% (inactive) | 106% | -16.4% (inactive) | 101% | -0.45 (inactive) | -5e-05 (inactive) | 0.00554 (inactive) | -0.849% (inactive) | 13.5% (inactive)
20 | CCCC(C)C1C(C#N)=C(N)Oc2c1c(=O)oc1ccccc21 (stereo unspecified) | 547 | -13.2% (inactive) | 9.9% (inactive) | 86.4% | -29.8% (inactive) | 108% | -0.422 (inactive) | 2.9e-06 (inactive) | 0.00396 (inactive) | 7.33% (inactive) | 22.2% (inactive)
21 | c1ccc(C2NCc3ccccc3-n3cccc32)cc1 (stereo unspecified) | 704 | -11% (inactive) | 22.5% (inactive) | 66.6% | -10.1% (inactive) | 93.5% | -0.554 (inactive) | -4e-05 (inactive) | 0.00504 (inactive) | 6.74% (inactive) | 15.8% (inactive)
